# Measurements from PubChem BioAssay AID1159580 (chemical genetic matrix, 2015).
# Several values for one entry are separate records, joined by “and”; a condition that tells them apart may be missing. Equal values may be shown once. In all, about 5,500 compounds went through this assay and about 2,000 (36%) were called active. Roughly 18% stayed inconclusive and do not appear here. The list shows a part of the results. A number with no mark means an inactive call. Rule as the data show it: active = normalized growth mostly below about 0.91 (no sharp cut-off); inconclusive = no clear call, values can overlap the other calls; inactive = mostly above about 0.92.
# Experiment: chemical genetic growth profiling, strain panel (AID 1159580);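 also: tested at 20 µM; growth read once vehicle control cultures reached saturation at 30 °C; 1 = growth at the plate median or of vehicle wells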
# Details: growth OD
compound,measurement,setting,value
N[C@@H](Cc1cc(I)c(Oc2cc(I)c(O)c(I)c2)c(I)c1)C(=O)O,normalized growth,"S. cerevisiae deletion strains, locus YAL013W, strain DEP1, stronger effect = lower value",1.05
same,normalized growth,"S. cerevisiae deletion strains, locus YBR021W, strain FUR4, stronger effect = lower value",1.07
same,normalized growth,"S. cerevisiae deletion strains, locus YBR229C, strain ROT2, stronger effect = lower value",1.02
same,normalized growth,"S. cerevisiae deletion strains, locus YCL029C, strain bik1, stronger effect = lower value",1.22 [resistant] (active)
same,normalized growth,"S. cerevisiae deletion strains, locus YDL035C, strain GPR1, stronger effect = lower value",1.04
same,normalized growth,"S. cerevisiae deletion strains, locus YDL074C, strain BRE1, stronger effect = lower value",1.04
same,normalized growth,"S. cerevisiae deletion strains, locus YDL101C, strain DUN1, stronger effect = lower value",1.04
same,normalized growth,"S. cerevisiae deletion strains, locus YDL134C, strain PPH21, stronger effect = lower value",1.03
same,normalized growth,"S. cerevisiae deletion strains, locus YDL185W, strain tfp1, stronger effect = lower value",1.03
same,normalized growth,"S. cerevisiae deletion strains, locus YDL192W, strain arf1, stronger effect = lower value",1.12 [resistant] (active)
same,normalized growth,"S. cerevisiae deletion strains, locus YDR101C, strain arx1, stronger effect = lower value",1.04
same,normalized growth,"S. cerevisiae deletion strains, locus YDR150W, strain NUM1, stronger effect = lower value",1.06
same,normalized growth,"S. cerevisiae deletion strains, locus YDR162C, strain NBP2, stronger effect = lower value",1.03
same,normalized growth,"S. cerevisiae deletion strains, locus YDR318W, strain mcm21, stronger effect = lower value",1
same,normalized growth,"S. cerevisiae deletion strains, locus YDR388W, stronger effect = lower value",1.09 [resistant] (active)
same,normalized growth,"S. cerevisiae deletion strains, locus YDR502C, strain sam2, stronger effect = lower value",1.05
same,normalized growth,"S. cerevisiae deletion strains, locus YEL061C, strain CIN8, stronger effect = lower value",1.05
same,normalized growth,"S. cerevisiae deletion strains, locus YER110C, stronger effect = lower value",1.1
same,normalized growth,"S. cerevisiae deletion strains, locus YER155C, strain BEM2, stronger effect = lower value",1.06
same,normalized growth,"S. cerevisiae deletion strains, locus YER167W, strain BCK2, stronger effect = lower value",1.01
same,normalized growth,"S. cerevisiae deletion strains, locus YGL078C, strain dbp3, stronger effect = lower value",1.01
same,normalized growth,"S. cerevisiae deletion strains, locus YGL086W, strain mad1, stronger effect = lower value",1
same,normalized growth,"S. cerevisiae deletion strains, locus YGL248W, strain PDE1, stronger effect = lower value",1.02
same,normalized growth,"S. cerevisiae deletion strains, locus YGR078C, strain PAC10, stronger effect = lower value",1.03
same,normalized growth,"S. cerevisiae deletion strains, locus YGR135W, strain pre9, stronger effect = lower value",1.04
same,normalized growth,"S. cerevisiae deletion strains, locus YGR229C, strain SMI1, stronger effect = lower value",1.03
same,normalized growth,"S. cerevisiae deletion strains, locus YGR252W, strain gcn5, stronger effect = lower value",1.17
same,normalized growth,"S. cerevisiae deletion strains, locus YHR030C, strain SLT2, stronger effect = lower value",1.02
same,normalized growth,"S. cerevisiae deletion strains, locus YHR079C, strain IRE1 (second series), stronger effect = lower value",1.27 [resistant] (active)
same,normalized growth,"S. cerevisiae deletion strains, locus YHR079C, strain IRE1, stronger effect = lower value",1.05
same,normalized growth,"S. cerevisiae deletion strains, locus YHR094C, strain hxt1, stronger effect = lower value",1.04
same,normalized growth,"S. cerevisiae deletion strains, locus YHR129C, strain ARP1, stronger effect = lower value",1.04
same,normalized growth,"S. cerevisiae deletion strains, locus YHR200W, strain rpn10, stronger effect = lower value",1.19 [resistant] (active)
same,normalized growth,"S. cerevisiae deletion strains, locus YIL066C, strain RNR3, stronger effect = lower value",1.01
same,normalized growth,"S. cerevisiae deletion strains, locus YIL073C, strain SPO22, stronger effect = lower value",1.07
same,normalized growth,"S. cerevisiae deletion strains, locus YIL125W, strain kgd1, stronger effect = lower value",1.04
same,normalized growth,"S. cerevisiae deletion strains, locus YIR030C, strain dcg1, stronger effect = lower value",1.13 [resistant] (active)
same,normalized growth,"S. cerevisiae deletion strains, locus YJL095W, strain BCK1, stronger effect = lower value",0.994 and 1.02
same,normalized growth,"S. cerevisiae deletion strains, locus YJL134W, strain LCB3, stronger effect = lower value",1.03
same,normalized growth,"S. cerevisiae deletion strains, locus YJL168C, strain set2, stronger effect = lower value",1.1 [resistant] (active)
same,normalized growth,"S. cerevisiae deletion strains, locus YJL187C, strain SWE1 (second series), stronger effect = lower value",1.02
same,normalized growth,"S. cerevisiae deletion strains, locus YJR043C, strain POL32, stronger effect = lower value",1.04
same,normalized growth,"S. cerevisiae deletion strains, locus YJR066W, strain TOR1, stronger effect = lower value",0.978
same,normalized growth,"S. cerevisiae deletion strains, locus YJR075W, strain HOC1, stronger effect = lower value",1.05
same,normalized growth,"S. cerevisiae deletion strains, locus YKL009W, strain mrt4, stronger effect = lower value",0.928
same,normalized growth,"S. cerevisiae deletion strains, locus YKL068W, stronger effect = lower value",0.963
same,normalized growth,"S. cerevisiae deletion strains, locus YKL085W, strain MDH1 (second series), stronger effect = lower value",0.995
same,normalized growth,"S. cerevisiae deletion strains, locus YKL085W, strain MDH1, stronger effect = lower value",0.995
same,normalized growth,"S. cerevisiae deletion strains, locus YKL190W, strain CNB1, stronger effect = lower value",1.04
same,normalized growth,"S. cerevisiae deletion strains, locus YKR001C, strain vps1, stronger effect = lower value",0.953
same,normalized growth,"S. cerevisiae deletion strains, locus YLR039C, strain RIC1, stronger effect = lower value",1.04
same,normalized growth,"S. cerevisiae deletion strains, locus YLR058C, strain SHM2, stronger effect = lower value",1.03
same,normalized growth,"S. cerevisiae deletion strains, locus YLR102C, strain apc9, stronger effect = lower value",1.09 [resistant] (active)
same,normalized growth,"S. cerevisiae deletion strains, locus YLR113W, strain HOG1, stronger effect = lower value",1.01
same,normalized growth,"S. cerevisiae deletion strains, locus YLR262C, strain YPT6, stronger effect = lower value",1.06
same,normalized growth,"S. cerevisiae deletion strains, locus YLR268W, strain sec22, stronger effect = lower value",1.05
same,normalized growth,"S. cerevisiae deletion strains, locus YLR330W, strain CHS5, stronger effect = lower value",1.13 [resistant] (active)
same,normalized growth,"S. cerevisiae deletion strains, locus YLR342W, strain FKS1 (second series), stronger effect = lower value",0.998
same,normalized growth,"S. cerevisiae deletion strains, locus YLR371W, strain rom2, stronger effect = lower value",1.2 [resistant] (active)
same,normalized growth,"S. cerevisiae deletion strains, locus YLR418C, strain cdc73, stronger effect = lower value",0.998
same,normalized growth,"S. cerevisiae deletion strains, locus YML016C, strain PPZ1, stronger effect = lower value",1.02
same,normalized growth,"S. cerevisiae deletion strains, locus YML032C, strain rad52, stronger effect = lower value",1.03
same,normalized growth,"S. cerevisiae deletion strains, locus YML124C, strain tub3, stronger effect = lower value",1.06
same,normalized growth,"S. cerevisiae deletion strains, locus YMR078C, strain ctf18, stronger effect = lower value",1.16 [resistant] (active)
same,normalized growth,"S. cerevisiae deletion strains, locus YMR223W, strain ubp8, stronger effect = lower value",1.25 [resistant] (active)
same,normalized growth,"S. cerevisiae deletion strains, locus YMR263W, strain SAP30, stronger effect = lower value",1.06
same,normalized growth,"S. cerevisiae deletion strains, locus YMR307W, strain GAS1, stronger effect = lower value",1.05
same,normalized growth,"S. cerevisiae deletion strains, locus YNL067W, strain RPL9B, stronger effect = lower value",1.02
same,normalized growth,"S. cerevisiae deletion strains, locus YNL128W, strain TEP1, stronger effect = lower value",1.05
same,normalized growth,"S. cerevisiae deletion strains, locus YNL153C, strain GIM3, stronger effect = lower value",1.02
same,normalized growth,"S. cerevisiae deletion strains, locus YNL183C, strain NPR1, stronger effect = lower value",0.945
same,normalized growth,"S. cerevisiae deletion strains, locus YNL233W, strain BNI4, stronger effect = lower value",1.03
same,normalized growth,"S. cerevisiae deletion strains, locus YNL250W, strain rad50, stronger effect = lower value",1.04
same,normalized growth,"S. cerevisiae deletion strains, locus YNL271C, strain bni1, stronger effect = lower value",1
same,normalized growth,"S. cerevisiae deletion strains, locus YNL298W, strain CLA4, stronger effect = lower value",1.03
same,normalized growth,"S. cerevisiae deletion strains, locus YNL307C, strain MCK1, stronger effect = lower value",0.851 (active)
same,normalized growth,"S. cerevisiae deletion strains, locus YNL322C, strain KRE1, stronger effect = lower value",1.05
same,normalized growth,"S. cerevisiae deletion strains, locus YNR052C, strain pop2, stronger effect = lower value",1.24 [resistant] (active)
same,normalized growth,"S. cerevisiae deletion strains, locus YOL006C, strain TOP1, stronger effect = lower value",1.02
same,normalized growth,"S. cerevisiae deletion strains, locus YOL012C, strain htz1",1.11
same,normalized growth,"S. cerevisiae deletion strains, locus YOL147C, strain pex11, stronger effect = lower value",1.08 [resistant] (active)
same,normalized growth,"S. cerevisiae deletion strains, locus YOR061W, strain CKA2, stronger effect = lower value",1.03
same,normalized growth,"S. cerevisiae deletion strains, locus YOR069W, strain VPS5, stronger effect = lower value",1.03
same,normalized growth,"S. cerevisiae deletion strains, locus YOR144C, strain elg1, stronger effect = lower value",1.2 [resistant] (active)
same,normalized growth,"S. cerevisiae deletion strains, locus YOR184W, strain ser1, stronger effect = lower value",1.01
same,normalized growth,"S. cerevisiae deletion strains, locus YOR231W, strain MKK1, stronger effect = lower value",1.02
same,normalized growth,"S. cerevisiae deletion strains, locus YOR316C, strain cot1, stronger effect = lower value",1.22 [resistant] (active)
same,normalized growth,"S. cerevisiae deletion strains, locus YPL055C, strain LGE1, stronger effect = lower value",1.03
same,normalized growth,"S. cerevisiae deletion strains, locus YPL241C, strain CIN2, stronger effect = lower value",1.05
same,normalized growth,"S. cerevisiae deletion strains, locus YPL256C, strain CLN2, stronger effect = lower value",1.06
same,normalized growth,"S. cerevisiae deletion strains, locus YPR119W, strain clb2, stronger effect = lower value",1.06
same,normalized growth,"S. cerevisiae deletion strains, locus YPR141C, strain kar3, stronger effect = lower value",1.23 [resistant] (active)
same,normalized growth,"S. cerevisiae deletion strains, locus YPR163C, strain tif3, stronger effect = lower value",1.14 [resistant] (active)
same,normalized growth,"S. cerevisiae deletion strains, locus YPR167C, strain met16, stronger effect = lower value",1.17 [resistant] (active)
same,normalized growth,"S. cerevisiae deletion strains, strain wtn01, stronger effect = lower value",1.02
same,normalized growth,"S. cerevisiae strains, strain wild type, stronger effect = lower value",1.04
